Test results taken from PubChem BioAssay (Tox21).
Active and inactive are the calls of the source. Entries that show only a call come without a potency. Calls follow the shape of the full dose curve.

The compounds below were run against Acetylcholinesterase (Homo sapiens) (UniProt P22303) (assay: Acetylcholinesterase (AChE) small molecule antagonists: enzyme-based qHTS assay (AID 1347397; also: nearly all actives have a fitted effect of over 55% in size)). Conditions: Potency: AChE enzyme activity inhibition; outcome: AChE enzyme activity inhibition; series mostly up to 115 µM.
Excerpt: National Center for Advancing Translational Sciences [NCATS]
Division of Preclinical Innovation [DPI]
U.S. Environmental Protection Agency [EPA]
National Institutes of Environmental Health Sciences [NIEHS]
National Toxicology Program [NTP]
U.S. Food and Drug Administration [FDA]
Acetylcholinesterase (AChE) is the primary cholinesterase in the body that hydrolyzes a key neurotransmitter, acetylcholine. Inhibition of AChE activity can lead to neurotoxicity. The known inhibitors include organophosphorous pesticides (OP), chemical warfare agents, drugs, and various phytochemicals.
An enzyme-based assay with the recombinant human AChE and Amplite Colormetric acetylcholinesterase assay kit (AAT Bioquest, Sunnyvale, CA) was used to evaluate the chemicals in the Tox21 10K library that inhibit AChE activity. The assay uses 5, 5-dithiobis-(2-nitrobenzoic acid) (DTNB) to quantify the thiocholine produced from the hydrolysis of acetylthiocholine by AChE.
Tox21 Assay Protocol Summary:
For the enzyme-based AChE assay, recombinant human AChE (50 mU/mL) in 4 uL/well was dispensed into black, clear-bottom 1536-well plates using a Multidrop Combi dispenser (Thermo Scientific, MA). Then, 23 nL of compound or DMSO (vehicle control) was transferred into the assay plates by a Pintool Station (Wako Automation, CA). The plates were incubated for 30 min at room temperature, followed by the addition of 4 uL of colorimetric detection cocktail solution (DTNB, acetylthiocholine) into each well using a Flying Reagent Dispenser (Beckman Coulter, CA) and then 10 min incubation at room temperature.
Potency is read from the fitted curve at half-maximal effect.

Sequence of Acetylcholinesterase (Homo sapiens) (P22303 whole entry, looked up): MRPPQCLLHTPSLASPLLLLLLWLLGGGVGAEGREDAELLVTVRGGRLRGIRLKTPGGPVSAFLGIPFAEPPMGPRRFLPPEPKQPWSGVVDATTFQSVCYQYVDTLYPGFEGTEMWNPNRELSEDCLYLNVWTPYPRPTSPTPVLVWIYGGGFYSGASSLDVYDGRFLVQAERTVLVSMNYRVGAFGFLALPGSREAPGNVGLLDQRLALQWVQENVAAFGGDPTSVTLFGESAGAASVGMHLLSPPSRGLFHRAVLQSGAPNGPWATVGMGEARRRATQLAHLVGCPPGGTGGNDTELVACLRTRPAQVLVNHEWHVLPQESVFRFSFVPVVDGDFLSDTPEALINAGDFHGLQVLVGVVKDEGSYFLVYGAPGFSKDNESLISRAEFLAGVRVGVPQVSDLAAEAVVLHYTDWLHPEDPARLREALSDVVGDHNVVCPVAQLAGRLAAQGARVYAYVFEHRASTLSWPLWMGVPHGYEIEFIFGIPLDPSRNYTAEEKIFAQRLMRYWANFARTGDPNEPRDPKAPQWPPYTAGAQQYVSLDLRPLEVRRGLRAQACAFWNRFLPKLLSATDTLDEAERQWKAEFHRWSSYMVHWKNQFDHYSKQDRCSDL

Row | SMILES | Potency | outcome
1 | CC(C)(C#N)c1cc(Cn2cncn2)cc(C(C)(C)C#N)c1 | inactive | –
2 | NC(=O)N(O)[C@@H]1C=C[C@H](Oc2cccc(Oc3ccc(F)cc3)c2)C1 | inactive | –
3 | CC(CN1CC(=O)NC(=O)C1)N1CC(=O)NC(=O)C1 (stereo not given) | inactive | –
4 | Cc1ccc2ccccc2n1 | inactive | –
5 | CC(C)CC(C)(C)C | inactive | –
6 | Cc1ccc2c(c1)C(=O)c1ccccc1C2=O | inactive | –
7 | CCCCOC(=O)CCS | inactive | –
8 | Nc1cc(S(=O)(=O)O)cc2cc(S(=O)(=O)O)cc(O)c12 | inactive | –
9 | CCCCCCCCOc1ccc(C(=O)c2ccccc2)c(O)c1 | inactive | –
10 | c1ccc2n[nH]nc2c1 | inactive | –
11 | CCCCCCCCOS(=O)(=O)O | inactive | –
12 | FC(F)(F)c1ccccc1Cl | inactive | –
13 | OCCN1CCN(CCCN2c3ccccc3C=Cc3ccccc32)CC1 | inactive | –
14 | CCCCCCCCCCCCCCCO | inactive | –
15 | O=[N+]([O-])c1cc(N(CCO)CCO)ccc1NCCO | inactive | –
16 | CN(N=O)C(=O)N[C@@H]1[C@@H](O)[C@H](O)[C@@H](CO)O[C@@H]1O | inactive | –
17 | Nc1ccc(O)c(N)c1 | inactive | –
18 | C[C@@H](O)[C@H]1C(=O)N2C(C(=O)O)=C(S[C@@H]3CN[C@H](C(=O)N(C)C)C3)[C@H](C)[C@H]12 | inactive | –
19 | O=Cc1ccccc1O | inactive | –
20 | Cc1cc(O)c(C(C)(C)C)cc1Sc1cc(C(C)(C)C)c(O)cc1C | 28.2 µM (active) | –

Row | SMILES | Potency | outcome
21 | CC1=C(C=O)C(C)(C)CC=C1 | inactive | –
22 | O=C(CCNNC(=O)c1ccncc1)NCc1ccccc1 | inactive | –
23 | c1ccc2[nH]ccc2c1 | inactive | –
24 | CC(=O)Oc1ccc(C(=C2CCCCC2)c2ccc(OC(C)=O)cc2)cc1 | inactive | –
25 | Nc1cc(S(=O)(=O)O)ccc1S(=O)(=O)O | inactive | –
26 | C=CCSSCCC | inactive | –
27 | C/C=C(\C)C(=O)OC/C=C(\C)CCC=C(C)C | inactive | –
28 | CCO/C=C1\N=C(c2ccccc2)OC1=O | inactive | –
29 | CCCCC(CC)COS(=O)(=O)O (stereo not given) | inactive | –
30 | CCCCCCCCCCCCCC(=O)O | inactive | –
31 | CCCCCC1CCCC(=O)O1 (stereo not given) | inactive | –
32 | N#Cc1ccc(C(=O)O)cc1 | inactive | –
33 | C=CCOCC(O)CCl (stereo not given) | inactive | –
34 | O=c1[nH]c(=O)n([C@H]2C[C@H](O)[C@@H](CO)O2)cc1Br | inactive | –
35 | CNCCCC12CCC(c3ccccc31)c1ccccc12 | inactive | –
36 | CCOc1ccc(NC(C)=O)cc1N | inactive | –
37 | C/C=C/C=C/CO | inactive | –
38 | CN1CCN(C2=Nc3cc(Cl)ccc3Nc3ccccc32)CC1 | inactive | –
39 | CC(C)S | inactive | –
40 | C#CCN[C@@H]1CCc2ccccc21 | – | inactive
